# Assay results published in the supplement of paper PMC8728848.
# About 410 targets per protein were measured; listed, in parts, are those with the strongest signals and a random draw of the rest.
# B1: CTLX (Homo sapiens), Q6UXS0 (protein)
# chain: SLCPLFWMEFKGHCYRFFPLNKTWAEADLYCSEFSVGRKSAKLASIHSWEENVFVYDLVNSCVPGIPADVWTGLHDHRQEGQFEWTDGSSYDYSYWDGSQPDDGVHADPEEEDCVQIWYRPTSALRSWNDNTCSRKFPFVCKIPSLTIH
# Tests used:
# Assay in all cases: glycan array binding signal (z-score within array); higher = stronger binding
# Settings in all cases: glycan notation: IUPAC condensed, linker removed
# [1] = molecular target: Fuc(a1-2)Gal(b1-3)GalNAc(b1-3)Gal
# How it was run: (§1)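 Columns mapping to the same glycan were averaged after glycan names were converted to IUPAC-condensed notation. The data come from 3228 arrays in the Consortium for Functional Glycomics database, limited to those with an available protein sequence. Binding is reported as a within-array Z-score averaged across arrays of one protein sequence and across linkers.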
# [2] = molecular target: Fuc(a1-2)Gal(b1-4)[Fuc(a1-3)]GlcNAc(b1-2)Man(a1-3)[Fuc(a1-2)Gal(b1-4)[Fuc(a1-3)]GlcNAc(b1-2)Man(a1-6)]Man(b1-4)GlcNAc(b1-4)GlcNAc
# How it was run: as §1
# [3] = molecular target: Fuc(a1-3)[Gal3S(b1-4)]Glc6S
# How it was run: as §1
# Gal(a1-3)Gal(b1-4)Glc = molecular target: Gal(a1-3)Gal(b1-4)Glc
# How it was run: as §1
# Gal(a1-3)GalNAc = molecular target: Gal(a1-3)GalNAc
# How it was run: as §1
# Gal(b1-3)GalNAc = molecular target: Gal(b1-3)GalNAc
# How it was run: as §1
# [4] = molecular target: Gal(b1-3)[Fuc(a1-4)]GlcNAc(b1-2)Man(a1-3)[Gal(b1-3)[Fuc(a1-4)]GlcNAc(b1-2)Man(a1-6)]Man(b1-4)GlcNAc(b1-4)GlcNAc
# How it was run: as §1
# [5] = molecular target: Gal(b1-4)GlcNAc(b1-3)Gal(b1-4)GlcNAc(b1-3)Gal(b1-4)GlcNAc
# How it was run: as §1
# [6] = molecular target: Gal3S(b1-4)[Fuc(a1-3)]Glc
# How it was run: as §1
# GalNAc(a1-3)GalNAc = molecular target: GalNAc(a1-3)GalNAc
# How it was run: as §1
# GalNAc(b1-3)GalNAc = molecular target: GalNAc(b1-3)GalNAc
# How it was run: as §1
# [7] = molecular target: GalNAc(b1-4)GlcNAc(b1-2)Man(a1-3)[GalNAc(b1-4)GlcNAc(b1-2)Man(a1-6)]Man(b1-4)GlcNAc(b1-4)GlcNAc
# How it was run: as §1
# GlcA(b1-3)GlcNAc = molecular target: GlcA(b1-3)GlcNAc
# How it was run: as §1
# [8] = molecular target: GlcNAc(a1-3)Gal(b1-4)GlcNAc
# How it was run: as §1
# [9] = molecular target: GlcNAc(a1-4)Gal(b1-3)GlcNAc
# How it was run: as §1
# [10] = molecular target: GlcNAc(b1-2)Gal(b1-3)GalNAc
# How it was run: as §1
# [11] = molecular target: GlcNAc(b1-3)Gal(b1-3)GalNAc
# How it was run: as §1
# [12] = molecular target: GlcNAc(b1-3)[GlcNAc(b1-4)][GlcNAc(b1-6)]GlcNAc
# How it was run: as §1
# [13] = molecular target: Man(a1-2)Man(a1-3)[Man(a1-6)]Man(a1-6)[Man(a1-2)Man(a1-3)]Man(b1-4)GlcNAc(b1-4)GlcNAc
# How it was run: as §1
# Neu5Ac(a2-3)Gal = molecular target: Neu5Ac(a2-3)Gal
# How it was run: as §1
# [14] = molecular target: Neu5Ac(a2-3)Gal(b1-3)[Neu5Ac(a2-6)]GalNAc
# How it was run: as §1
# [15] = molecular target: Neu5Ac(a2-3)Gal(b1-4)GlcNAc(b1-3)Gal(b1-4)[Fuc(a1-3)]GlcNAc
# How it was run: as §1
# [16] = molecular target: Neu5Ac(a2-3)Gal(b1-4)[Fuc(a1-3)]GlcNAc(b1-6)[Gal(b1-3)]GalNAc
# How it was run: as §1
# [17] = molecular target: Neu5Ac(a2-3)[GalNAc(b1-4)]Gal(b1-4)GlcNAc
# How it was run: as §1
# [18] = molecular target: Neu5Ac(a2-8)Neu5Ac(a2-8)Neu5Ac(a2-3)[GalNAc(b1-4)]Gal(b1-4)Glc
# How it was run: as §1
# Neu5Gc(a2-6)GalNAc = molecular target: Neu5Gc(a2-6)GalNAc
# How it was run: as §1
binder,measurement,setting,value
B1,glycan array binding signal (z-score),[1],0.292
same,glycan array binding signal (z-score),[2],3.01
same,glycan array binding signal (z-score),[3],5.87
same,glycan array binding signal (z-score),Gal(a1-3)Gal(b1-4)Glc,1.11
same,glycan array binding signal (z-score),Gal(a1-3)GalNAc,-1.04
same,glycan array binding signal (z-score),Gal(b1-3)GalNAc,0.235
same,glycan array binding signal (z-score),[4],4.2
same,glycan array binding signal (z-score),[5],-0.836
same,glycan array binding signal (z-score),[6],-0.137
same,glycan array binding signal (z-score),GalNAc(a1-3)GalNAc,-0.619
same,glycan array binding signal (z-score),GalNAc(b1-3)GalNAc,-0.421
same,glycan array binding signal (z-score),[7],0.305
same,glycan array binding signal (z-score),GlcA(b1-3)GlcNAc,0.103
same,glycan array binding signal (z-score),[8],-0.363
same,glycan array binding signal (z-score),[9],3.54
same,glycan array binding signal (z-score),[10],-0.988
same,glycan array binding signal (z-score),[11],4.33
same,glycan array binding signal (z-score),[12],-0.646
same,glycan array binding signal (z-score),[13],-0.346
same,glycan array binding signal (z-score),Neu5Ac(a2-3)Gal,-0.528
same,glycan array binding signal (z-score),[14],0.498
same,glycan array binding signal (z-score),[15],-0.47
same,glycan array binding signal (z-score),[16],4
same,glycan array binding signal (z-score),[17],-0.041
same,glycan array binding signal (z-score),[18],-1.09
same,glycan array binding signal (z-score),Neu5Gc(a2-6)GalNAc,-0.736
